# Source: PubChem BioAssay
# In the library only some 1.6% were active in any assay of this set; here they are far more common.
# KCNQ2 enhance: potentiators of rat KCNQ2 potassium channel; Potassium voltage-gated channel subfamily KQT member 2 (Rattus norvegicus), O88943; CHO-K1 KCNQ2, FluxOR thallium flux fluorescence; active compounds read high; B-score at 10 µM; hit rate 0.54% among 310,000; AID 2239, 2010;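 active means fluorescence ratio B-score at least 3 SD of library B-scores, with initial fluorescence B-score within 3 of them, cut at about 5.3 in these data; same plate scores as AID 2156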;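 further: B-score of peak minus minimum over baseline fluorescence ratio after K+ and Tl+ stimulus; positive B-score means potentiation of KCNQ2 with more thallium influx and brighter signal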
# KCNQ2 block: rat KCNQ2 potassium channel inhibitors, primary screen, cell-based, CHO-K1, FluxOR thallium flux, B-score. 20 min; active compounds read low. B-score at 10 µM. hit rate 1.1% among 310,000;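 active means fluorescence ratio B-score at most minus 3 library SDs, with starting brightness B-score within 2 library SDs, cut at about -5.5 in these data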
# Kir21 conf inh: mouse Kir2.1 channel blockers, retest, confirmation, cell-based, FluxOR thallium flux, duplicate; shares compounds with KCNQ2 enhance; Kir2.1-expressing cells, FluxOR thallium flux fluorescence; active compounds read low; Tl flux remaining, % of negative control (active compounds read low), % at 10 µM; hit rate 41% among 2,300; AID 2032, 2009;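 active means Primary-screen hit whose thallium flux fell at least 3 control SD below untreated wells in both duplicates, with normal baseline fluorescence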;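 further: 0% = blank wells without stimulus and 100% = stimulated no-compound controls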
# Target sequence (P35561 whole entry, looked up): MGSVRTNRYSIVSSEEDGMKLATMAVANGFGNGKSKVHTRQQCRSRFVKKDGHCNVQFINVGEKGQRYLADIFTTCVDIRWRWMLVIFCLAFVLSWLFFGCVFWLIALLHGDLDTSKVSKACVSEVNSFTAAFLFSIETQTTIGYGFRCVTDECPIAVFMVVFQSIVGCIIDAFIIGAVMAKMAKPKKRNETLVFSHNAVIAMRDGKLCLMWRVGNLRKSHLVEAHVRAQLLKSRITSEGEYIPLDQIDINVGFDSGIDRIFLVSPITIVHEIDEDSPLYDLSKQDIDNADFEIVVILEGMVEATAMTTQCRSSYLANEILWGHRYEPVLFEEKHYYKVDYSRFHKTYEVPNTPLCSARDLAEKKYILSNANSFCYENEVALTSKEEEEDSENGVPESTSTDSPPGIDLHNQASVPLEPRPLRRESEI
# HEK293 Tl flux: alters thallium flux in parental HEK293 cells, Kir2.1 counter-screen; hit rate 19% among 2,300; FluxOR signal as % of negative control (100 = no effect), % at 10 µM; FluxOR thallium flux fluorescence; 0% = unstimulated blank wells; shares compounds with KCNQ2 enhance;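 active means dye signal at least 3 control SD above or below untreated wells in both duplicates, raw fluorescence within 3, either direction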;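 further: percent is based on the flux ratio of peak minus minimum fluorescence over baseline F0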
# CHO-K1 ctr: nonspecific thallium flux increase in parental CHO-K1, confirmation, counter-screen for KCNQ2 potentiator project, cell-based, FluxOR thallium flux, duplicate; activity increase over 3SD of controls, % at 10 µM; parental CHO-K1 cells, FluxOR thallium flux fluorescence; zero = vehicle mean+3SD, 100% = vehicle-minus-blank window; AID 2282, 2010; shares compounds with KCNQ2 enhance; hit rate 43% among 1,200;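 active means signal rise of at least 3 SD above the untreated control mean, in both duplicate wells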;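 further: counter screen of KCNQ2 potentiator hits so any rise reflects channel-independent effects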
# KCNQ1 pot spec: human KCNQ1 channel potentiation off-target, confirmation, selectivity assay for KCNQ2 potentiator project, cell-based, CHO, FluxOR thallium flux | CHO KCNQ1 stable, FluxOR thallium flux fluorescence; beyond 3SD, as % of vehicle-control signal | hit rate 28% among 1,200 | activation over 3SD threshold, % at 10 µM | AID 2283, 2010 | shares compounds with KCNQ2 enhance;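 active means fluorescence ratio rise of at least 3 SD of vehicle wells above their mean, in both replicate wells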;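 further: 0% = vehicle mean plus 3 SD and 100% = vehicle minus unstimulated blank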
# KCNQ2 pot confirm: rat KCNQ2 channel potentiators, confirmation, cell-based, CHO, FluxOR thallium flux, duplicate; potentiation, less the hit threshold, % at 10 µM; CHO-KCNQ2 cells, FluxOR thallium flux fluorescence; hit rate 68% among 1,200; shares compounds with KCNQ2 enhance;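 active means fluorescence ratio rising 3 SD or more over the vehicle control mean in both replicates, plus primary screen hit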;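 further: peak minus minimum thallium fluorescence divided by baseline after K/Tl stimulus; 0% = vehicle mean plus 3 SD and 100% = vehicle minus unstimulated blank difference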
# Kir2-1 sel: mouse Kir2.1 channel activation off-target, confirmation, selectivity assay for KCNQ2 potentiator project, cell-based, HEK293, FluxOR thallium flux. AID 2345, 2010. shares compounds with KCNQ2 enhance. activity over 3SD threshold, % at 10 µM. HEK293 Kir2.1, FluxOR thallium flux fluorescence. hit rate 2% among 1,200;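 active means fluorescence ratio rise of at least 3 SD above the vehicle-control mean, seen in both replicates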;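 further: 0% = vehicle mean plus 3 SD and 100% = vehicle minus no-stimulus blank window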
# KCNQ2 W236L pot: potentiators of retigabine-insensitive KCNQ2 W236L, mechanism study for KCNQ2 potentiator project, cell-based, rat KCNQ2 W236L, CHO, automated patch clamp; shares compounds with KCNQ2 enhance; automated patch clamp current; current increase over 3SD of negative controls (%), active compounds read high, % at 25 µM; hit rate 10% among 940;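 active means current increase at least 3 SD of the untreated controls above them in both duplicate recordings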
# An asterisk follows results filed as active; i = inactive; / = no result shown.
SMILES,KCNQ2 enhance,KCNQ2 block,Kir21 conf inh,HEK293 Tl flux,others
Cc1ccc(C(C)C)c(OCCNCc2ccccc2)c1,1.12,i,16.5%*,i,
CCn1c(SCC(=O)c2ccccc2)nc2ccccc2c1=O,0.74,i,/,/,
S=c1nc(-c2ccccc2)n(-c2ccccc2)[nH]1,0.07,i,/,/,
O=C(NC1CCC(O)CC1)c1cccc2cccnc12 (stereo not given),/,i,/,/,
O=C(NC(=S)Nc1ccccn1)c1cc(-c2ccccc2)nc2ccccc12,1.68,i,/,/,
O=S(=O)(NCC1CCCO1)c1ccccc1F (stereo not given),/,i,/,/,
N/C(=N\OC(=O)CC1CCCCC1)c1cccc(Br)c1,7.78*,i,i,i,CHO-K1 ctr=-12.6;KCNQ1 pot spec=9.5*;KCNQ2 pot confirm=21.1*;Kir2-1 sel=-42.7;KCNQ2 W236L pot=i
Cc1ccc(CSc2nnc([C@@H]3CCCN3C(=O)OC(C)(C)C)o2)cc1,/,i,50.0%*,66.5%*,
NC(=O)c1ccc(NC(=O)CN2CCN(Cc3ccccc3)CC2)cc1,2.09,i,/,/,
Cc1ccc(SCCNC(=S)Nc2ccccc2)cc1,/,i,/,/,
CCOC(=O)C1=C(C)NC(SC)=C(C#N)C1CC(C)C (stereo not given),/,i,74.5%*,i,
COCCn1c(SCC(=O)N2CC(=O)Nc3ccccc32)nc2ccccc21,/,i,/,/,
CC1CC(C)CN(CC(O)COCc2ccccc2)C1 (stereo not given),/,i,/,/,
Fc1ccc(-c2csc(NC(=S)Nc3ccccc3)n2)cc1,8.78*,i,i,i,CHO-K1 ctr=26.5*;KCNQ1 pot spec=-15.3;KCNQ2 pot confirm=-8.6;Kir2-1 sel=-36.0;KCNQ2 W236L pot=i
O=C(Nc1ccccc1C(=O)O)/C(=C/c1ccc([N+](=O)[O-])cc1)NC(=O)c1ccc(Br)o1,1.24,i,/,/,
COc1ccc(OCC(O)CNC(C)c2ccccc2)cc1 (stereo not given),0.41,i,/,/,
Nc1nc(C2CC2)c(Sc2sc(N)nc2C2CC2)s1,/,i,74.0%*,i,
CCCN1C(=O)/C(=C/c2ccc(C)o2)SC1=Nc1ccc(OC)cc1,/,i,/,/,
CCCCCCCOC(=O)C[N+](C)(C)CCOC1CC2CCC1(C)C2(C)C (stereo not given),/,i,15.5%*,i,
O=C(c1cccc2nc3ccccc3nc12)N1CCOCC1,/,i,/,/,
Cc1nn(Cc2ccc([N+](=O)[O-])cc2)c(=O)n1-c1ccccc1,0.03,i,/,/,
O=C(N/N=C/c1cccc(Oc2ccccc2)c1)c1cc[n+]([O-])cc1,/,i,/,/,
CC1=NN(C(N)=S)C(=O)C1N=Nc1cccc(Cl)c1C (stereo not given),40*,i,i,i,CHO-K1 ctr=-6.2;KCNQ1 pot spec=-15.8;KCNQ2 pot confirm=110.3*;Kir2-1 sel=-35.6;KCNQ2 W236L pot=i
